The nature of assay [1]: HepG2 liver cancer cell viability effects, profiling panel, resazurin fluorescence, 24 h, PK04 Diversity Set (AID 1172). Also: test concentration not given here. As to conditions: higher = more signal. (Alamar Blue is a resazurin reagent that responds to reducing activity.)
Assay [2] can be described thus: basal S. cerevisiae growth modulation, no modifier, primary screen, OD600, strain BY4716, 24 h, basal condition (AID 1173). As to conditions: OD600, 24 h, higher = more signal, called active from +8 up or from −8 down.
Assay [3] in a line: MM1S myeloma cell viability, profiling panel, resazurin fluorescence, basal, 24 h, PK04 Diversity Set (AID 1174). Also: test concentration not given here. Particulars: higher = more signal, called active from +8 up or from −8 down.
Assay [4] deals with Dihydroorotate dehydrogenase (quinone), mitochondrial (Plasmodium falciparum (isolate 3D7)) (UniProt Q08210). As to the kind of experiment: PfDHODH enzyme inhibitors, primary screen, biochemical, C-terminal His tag, absorbance 600 nm (AID 1175).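 Also: recombinant parasite enzyme with a five histidine tag at its C terminus; test concentration not given here.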 As to conditions: DCIP absorbance 600 nm, higher = more signal, called active from +8 up or from −8 down.
Chain of Dihydroorotate dehydrogenase (quinone), mitochondrial (Plasmodium falciparum (isolate 3D7)) (Q08210 whole entry, looked up): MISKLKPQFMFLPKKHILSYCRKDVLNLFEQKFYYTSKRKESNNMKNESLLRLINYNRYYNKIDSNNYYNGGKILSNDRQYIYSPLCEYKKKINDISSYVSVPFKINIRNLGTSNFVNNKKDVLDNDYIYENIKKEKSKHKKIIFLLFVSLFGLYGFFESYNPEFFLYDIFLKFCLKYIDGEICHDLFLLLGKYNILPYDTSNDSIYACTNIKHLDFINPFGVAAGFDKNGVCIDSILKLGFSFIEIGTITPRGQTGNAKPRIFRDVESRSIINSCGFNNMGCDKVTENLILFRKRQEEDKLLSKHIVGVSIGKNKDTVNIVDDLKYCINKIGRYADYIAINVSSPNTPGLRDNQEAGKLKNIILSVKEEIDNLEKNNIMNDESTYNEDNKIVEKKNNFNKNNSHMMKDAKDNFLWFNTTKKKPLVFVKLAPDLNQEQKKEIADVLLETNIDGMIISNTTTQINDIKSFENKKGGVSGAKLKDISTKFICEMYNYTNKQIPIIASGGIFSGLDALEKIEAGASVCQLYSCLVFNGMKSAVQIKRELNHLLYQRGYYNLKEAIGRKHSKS
Assay [5] in a line: P. aeruginosa biofilm formation inhibitors, primary screen, strain PAO1, LB-PBS medium, absorbance 600 nm (AID 1176). Also: test concentration not given here. Particulars: P. aeruginosa PAO1 growth/biofilm, A600, 12 h; higher = more signal.
A short description of assay [6]: S. cerevisiae RM11-1a growth modifiers, primary screen, strain RM11-1a, OD600, basal, 24 h (AID 1177).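 Also: cultures grown under basal conditions with no added stressor; test concentration not given here.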 Particulars: OD600, 24 h, higher = more signal, called active from +8 up or from −8 down.
Assay [7] in a line: E. coli acrAB mutant growth effects, primary screen, E. coli filamentation inducers, strain DRC39, OD650, 24 h (AID 1178).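 Also: growth measured as culture turbidity by optical density at 650 nm; test concentration not given here.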 As to conditions: higher = more signal, called active from +8 up or from −8 down.
Assay [8] in a line: E. coli acrAB mutant growth effects, primary screen, E. coli filamentation inducers, strain DRC39, OD650, 48 h (AID 1179).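 Also: screen aims at cell division blockers that make cells filament.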 Particulars: E. coli DRC39 delta-acrAB growth, higher = more signal, called active from +8 up or from −8 down.
Assay [9] can be described thus: RPMI8226 myeloma cell viability, profiling panel, resazurin fluorescence, basal, 24 h, PK04 Diversity Set (AID 1180).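 Also: RPMI8826 multiple myeloma cell line at 5000 cells per well; test concentration not given here.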 As to conditions: higher = more signal.
The target in assay [10] is E3 ubiquitin-protein ligase XIAP (Homo sapiens) (UniProt P98170). As to the kind of experiment: XIAP binders, primary screen, biophysical, small-molecule microarray, fluorescence 635 nm (AID 1181).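 Also: score merges 667 nm emission and signal to noise over triplicate slides.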 As to conditions: small-molecule microarray binding, higher = more signal.
Chain of E3 ubiquitin-protein ligase XIAP (Homo sapiens) (P98170 whole entry, looked up): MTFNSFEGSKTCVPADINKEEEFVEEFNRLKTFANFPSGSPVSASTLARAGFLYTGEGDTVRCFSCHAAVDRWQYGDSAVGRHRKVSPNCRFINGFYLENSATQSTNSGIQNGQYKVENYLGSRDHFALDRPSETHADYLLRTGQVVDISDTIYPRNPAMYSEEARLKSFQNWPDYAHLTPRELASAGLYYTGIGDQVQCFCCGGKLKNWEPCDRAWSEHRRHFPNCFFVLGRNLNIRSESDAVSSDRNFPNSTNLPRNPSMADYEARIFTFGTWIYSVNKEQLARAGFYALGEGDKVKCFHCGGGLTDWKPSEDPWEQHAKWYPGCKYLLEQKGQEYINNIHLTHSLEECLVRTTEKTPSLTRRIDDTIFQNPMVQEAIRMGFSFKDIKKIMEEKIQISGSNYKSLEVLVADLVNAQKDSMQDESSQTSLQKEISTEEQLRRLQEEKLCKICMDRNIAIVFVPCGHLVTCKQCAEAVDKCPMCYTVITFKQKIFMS

Activity calls are given as the source filed them. Unless noted, no rule for the calls is given here.

With `CC(C)(C)OC(=O)CC[C@]1(C(=O)N2CCCCC2)N=C(c2ccc(OCCCO)cc2)O[C@H]1c1ccccc1N=[N+]=[N-]`, the z-score in assay [1] is 0.188; in assay [2] it was 0.367 (inactive); in assay [3] it was -1.79 (inactive); in assay [5], 0.466 (inactive); in [6], 1.01 (inactive); in assay [7], 1.82 (inactive). The z-score was 1.04 (inactive) in assay [8] and -1.32 in assay [9]. Also, the composite z-score in assay [4] was 0.107 (inactive); in [10] it was -0.0304.
For `CCN(CC)c1ccc(N2CC=CC34O[C@@H]5/C=C\CCCOC(=O)C5[C@H]3C(=O)N(C(CO)C(C)C)[C@@H]4C2=O)cc1` (stereo not given in full), the z-score in assay [1] is -0.211; in [2], 0.282 (inactive); in assay [3] it was -0.2 (inactive); in assay [5], -0.36 (inactive); in assay [6], 0.831 (inactive); in assay [7], -0.0034 (inactive). For the same compound, the z-score in assay [8] was 0.0801 (inactive); in [9], -0.0389. Besides, the composite z-score in assay [4] was -0.952 (inactive); in [10] it was 0.336.
`CC(=O)C1=CCC(c2ccccc2)N(S(=O)(=O)c2ccc(C)cc2)C1` (stereo not given): the z-score in [1] was -0.0399; in assay [2], 0.832 (inactive); in assay [3], -0.551 (inactive); in assay [5], 0.533 (inactive); in assay [6], 0.227 (inactive); in [7], 0.422 (inactive). For the same compound, the z-score is 0.0116 (inactive) in [8] and -0.809 in assay [9]. Also, the composite z-score was 0.746 (inactive) in assay [4] and -0.0773 in assay [10].
As for `O=C(CCN1CCOCC1)c1cccc(O)c1`, the z-score is 1.19 in assay [1]; -0.804 (inactive) in assay [2]; -1.43 (inactive) in [3]; -0.407 (inactive) in assay [5]; -1.07 (inactive) in assay [6]; 0.251 (inactive) in assay [7]. The z-score in assay [8] is 0.737 (inactive); in assay [9], -1.6. The figures for the composite z-score in [4] and in assay [10] were -1.44 (inactive) and 0.226, respectively.
Consider `COc1ccc([Si](C)(C)[C@@H]2[C@@H](CC(=O)N(CCO)Cc3ccccc3)O[C@]3(C(=O)N(C)c4ccccc43)[C@H]2C)cc1`, for which the z-score in [1] is -1.36; in assay [2], -0.599 (inactive); in assay [3] it was -1.64 (inactive); in assay [5], 0.708 (inactive); in assay [6], 0.975 (inactive); in assay [7], -0.284 (inactive). Also, the results for the z-score in [8] and in assay [9] were -0.896 (inactive) and -1.49, respectively. In addition, the results for the composite z-score in [4] and in assay [10] were -0.688 (inactive) and -0.0853, respectively.
Turning to `C=CC[C@@]1(C(=O)O)N=C(c2ccc(OCCCO)cc2)O[C@@H]1c1ccccc1N=[N+]=[N-]`, the z-score in assay [1] was 0.0725; in assay [2], -0.769 (inactive); in assay [3], -0.702 (inactive); in [5] it was 0.976 (inactive); in assay [6], 0.15 (inactive); in assay [7] it was 0.236 (inactive). Further, the z-score in assay [8] was -0.154 (inactive); in [9], -0.0493. The composite z-score is 0.535 (inactive) in assay [4] and -0.0559 in assay [10].
`O=C/C=C/c1ccc(Cl)cc1`: the z-score is -0.831 in assay [1]; -18 (active) in assay [2]; -0.832 (inactive) in assay [3]; 0.475 (inactive) in assay [5]; -4.94 (inactive) in [6]; 0.3 (inactive) in assay [7]. Further, the z-score in [8] was 0.782 (inactive); in [9], -0.81. Moreover, the results for the composite z-score in [4] and in [10] were -1.96 (inactive) and -0.134, respectively.
Take `COCCOC(=O)N1C(=O)[C@@]2(c3cc(C#CCC(C(=O)OC)C(=O)OC)ccc31)[C@H](C(=O)N1CCCCCCC1)[C@H]1C(=O)O[C@H](c3ccccc3)[C@H](c3ccccc3)N1[C@@H]2c1ccc(OCCO)cc1`: the z-score in assay [1] was 2.14; in [2] it was 0.905 (inactive); in assay [3] it was 0.281 (inactive); in [5], 1.3 (inactive); in [6], 2.41 (inactive); in assay [7], 0.027 (inactive). The values for the z-score in assay [8] and in [9] were 0.271 (inactive) and 0.437, respectively. Also, the composite z-score in assay [4] is -0.352 (inactive); in [10], 0.611.
As to `CN(C)CCCCCCNC(=O)[C@H]1C[C@H]2C(=O)N[C@@H](CCCCN)C(=O)N2[C@H]1c1ccc(O)cc1`, the z-score was -0.807 in [1]; 0.293 (inactive) in assay [2]; -0.249 (inactive) in assay [3]; 0.808 (inactive) in [5]; 0.0384 (inactive) in assay [6]; -0.108 (inactive) in assay [7]. The z-score was 0.267 (inactive) in assay [8] and 0.263 in [9]. Besides, the composite z-score was 1.31 (inactive) in [4] and 2.64 in assay [10].
Turning to `CC(=O)NCCCC[C@@H]1NC(=O)[C@H]2C[C@@H](C(=O)NCCCCCC[N+](C)(C)C)[C@@H](c3cccc(OCCO)c3)N2C1=O`, the z-score in assay [1] is 1.04; in assay [2], -0.458 (inactive); in assay [3], 0.56 (inactive); in [5] it was 3.45 (inactive); in [6], -0.718 (inactive); in assay [7], -0.47 (inactive). The z-score was -0.711 (inactive) in [8] and 0.0647 in assay [9]. Further, the results for the composite z-score in [4] and in assay [10] were -1.75 (inactive) and 0.0871, respectively.
`O=c1cccc(C=Cc2ccccc2)o1`: the z-score in assay [1] was 0.266; in assay [2], -2.09 (inactive); in [3], 0.835 (inactive); in assay [5] it was -0.212 (inactive); in assay [6], -0.0064 (inactive); in assay [7], -0.131 (inactive). For the same compound, the values for the z-score in assay [8] and in assay [9] were 0.761 (inactive) and -0.0628, respectively. The results for the composite z-score in [4] and in assay [10] were 0.0681 (inactive) and -0.248, respectively.
With `[N-]=[N+]=NCc1ccccc1[C@@H]1OC(c2ccc(OCCCO)cc2)=N[C@]1(Cc1ccccc1N=[N+]=[N-])C(=O)NCc1ccccc1`, the z-score in [1] was 0.206; in [2], 1.15 (inactive); in assay [3], -0.0978 (inactive); in [5], 0.603 (inactive); in [6], 1.27 (inactive); in [7] it was -0.954 (inactive). The z-score in assay [8] is -1.96 (inactive); in assay [9], -1.46. The figures for the composite z-score in assay [4] and in assay [10] were 0.139 (inactive) and 0.0852, respectively.
On to `CC(C)N1C(=O)[C@@]2(c3ccc([N+](=O)[O-])cc3)CC(=O)N(CC34CC5CC(CC(C5)C3)C4)[C@@H]2c2ccc(CO)cc21`, for which the z-score in [1] was -0.0685; in assay [2] it was 0.601 (inactive); in assay [3], -1.02 (inactive); in assay [5], -0.0902 (inactive); in assay [6] it was 0.156 (inactive); in [7] it was 0.101 (inactive). The z-score in [8] was 0.0457 (inactive); in assay [9], -0.629. The composite z-score in [4] was -4.98 (inactive); in assay [10], -0.0224.

The record behind these values is PubChem BioAssay.
